# Source: PubChem BioAssay (National Center for Advancing Translational Sciences (NCATS))
# In the library only some 7.5% were active in any assay of this set; here they are far more common.
# HCV inh: qHTS Assay for Inhibitors of Hepatitis C Virus (HCV) | Huh7.5.1 HCVcc-Cre infection, luciferase reporter, 44 h | Potency, µM (doses to about 41.8 µM), without a hit: top-dose activity change, negative = inhibition, hits mostly inhibitors | hit rate 3.4% among 340,000 | AID 651820, 2012; also: potency is read from the fitted curve at half-maximal effect
#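 After 44 h co-culture of compound, cells and HCVcc-Cre (~0.5 moi), substrate is added for 15 min at room temperature and luciferase measured over 15 sec. Cells were seeded at 1,000/well and pre-cultured 4 h.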
# FMDV antiviral: High Throughput Screening for Foot and Mouth Disease Virus Antivirals. FMDV antiviral cell-based qHTS. Potency, µM (doses to about 57.9 µM), for the others: at the top dose activity change, negative = inhibition, most hits filed as inhibitors. hit rate 1.2% among 410,000; calls by dose curve; tested in HEK293T cells; also: read-out not given here; potency is read from the fitted curve at half-maximal effect; nearly all actives have a fitted effect of over 45% in size
# HCMV antiviral: qHTS Assay for inhibitors of the human cytomegalovirus (HCMV); HFF cells, HCMV-luciferase reporter, 72 h; active compounds read low; activity change, negative = inhibition, % at 57.5 µM; hit rate 4.5% among 410,000; in the data active = activity change below about -60%; inconclusive = no clear call, values can overlap the other calls; inactive = above about -39%
#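 Two compound doses tested in HFFs infected with HCMV-luciferase, MOI 1 PFU/cell, 72 h at 37C. Lysate luminescence read with OneGlo; data normalized against buffer-only and 10uM Salinomycin inhibitor controls.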
# Vaccinia mCherry: qHTS for Stage-Specific Inhibitors of Vaccinia Orthopoxvirus: mCherry Reporter Primary qHTS. Vaccinia virus mCherry reporter infection, fluorescence. Potency, µM (titrated, usually from 36.5 µM), inactives show at the highest dose activity change, negative = inhibition, most hits filed as inhibitors. hit rate 0.63% among 310,000. AID 720579, 2013; calls by dose curve; tested in A549 cells; also: potency is read from the fitted curve at half-maximal effect; nearly all actives have a fitted effect of over 35% in size
# VACV Venus inh: qHTS for Stage-Specific Inhibitors of Vaccinia Orthopoxvirus: Venus Reporter Primary qHTS; AID 720580, 2013; Vaccinia virus Venus reporter expression, fluorescence; Potency, µM (titrated, usually from 36.5 µM), without a hit: at the top dose activity change, negative = inhibition, hits mostly inhibitors; hit rate 0.46% among 330,000; calls by dose curve; tested in A549 cells; also: potency is read from the fitted curve at half-maximal effect; nearly all actives have a fitted effect of over 30% in size
# Giardia FBPA inh-1: qHTS Assay for Inhibitors of Fructose-1,6-bisphosphate Aldolase from Giardia Lamblia | A8B2U2 | hit rate 0.71% among 290,000 | Potency, µM (top dose mostly 59.6 µM), without a hit: top-dose activity, negative = inhibition, most hits filed as inhibitors | purified Giardia FBPA; also: potency is read from the fitted curve at half-maximal effect; nearly all actives have a fitted effect of over 55% in size
# Target sequence (A8B2U2 whole entry, looked up): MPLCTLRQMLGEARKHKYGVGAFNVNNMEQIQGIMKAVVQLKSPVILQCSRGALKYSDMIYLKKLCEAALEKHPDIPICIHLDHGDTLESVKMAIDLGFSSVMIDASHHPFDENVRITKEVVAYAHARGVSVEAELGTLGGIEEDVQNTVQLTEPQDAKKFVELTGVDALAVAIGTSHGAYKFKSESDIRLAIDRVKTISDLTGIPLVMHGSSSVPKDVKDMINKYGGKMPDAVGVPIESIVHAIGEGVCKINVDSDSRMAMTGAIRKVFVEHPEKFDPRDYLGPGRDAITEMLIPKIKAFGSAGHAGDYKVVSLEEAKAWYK
#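 Giardia FBPA (40 nM reagent) was preincubated 10 min at RT with compound (up to 57.5 uM final), then substrate plus GAPDH/TPI/NAD/arsenate coupling system with diaphorase/resazurin was added; resorufin fluorescence (525/598 nm) was read after 20 min.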
# Giardia growth: qHTS Assay for Inhibitors of Fructose-1,6-bisphosphate Aldolase from Giardia Lamblia: Giardia lamblia growth inhibition | Potency, µM (highest dose often 57.5 µM), without a hit: top-dose activity change, negative = inhibition, actives largely listed as inhibitors | Giardia lamblia trophozoite growth inhibition | shares compounds with Giardia FBPA inh-1 | AID 2785, 2010 | hit rate 5% among 1,500;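 also: potency is read from the fitted curve at half-maximal effect; trophozoites exposed to compound for 48 h at 37 °C; nearly all actives have a fitted effect of over 70% in size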
# Mammalian tox: qHTS Assay for Inhibitors of Fructose-1,6-bisphosphate Aldolase from Giardia Lamblia: Mammalian cellular toxicity. Potency, µM (titrated, usually from 57.5 µM), for inactives: at the highest dose viability change, negative = toxicity, actives largely listed as inhibitors. hit rate 4% among 1,500. mammalian cell viability counter-screen, qHTS. shares compounds with Giardia FBPA inh-1;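 also: Chinese hamster ovary cells used as mammalian cytotoxicity surrogate; viability measured as cellular ATP by luminescence; potency is read from the fitted curve at half-maximal effect; compound exposure lasted 48 h before reading; nearly all actives have a fitted effect of over 60% in size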
# Giardia FBPA inh-2: qHTS Assay for Inhibitors of Fructose-1,6-bisphosphate Aldolase from Giardia Lamblia: Primary screen confirmation; Potency, µM (doses to about 57.5 µM), without a hit: at the highest dose activity change, negative = inhibition, actives largely listed as inhibitors; purified Giardia aldolase enzyme activity, qHTS; AID 2787, 2010; hit rate 5% among 1,500; shares compounds with Giardia FBPA inh-1; also: potency is read from the fitted curve at half-maximal effect; nearly all actives have a fitted effect of over 45% in size
# Rabbit aldolase: qHTS Assay for Inhibitors of Fructose-1,6-bisphosphate Aldolase from Giardia Lamblia: Rabbit FBPA Selectivity; shares compounds with Giardia FBPA inh-1; Rabbit muscle FBPA enzyme inhibition, selectivity counter-screen; Potency, µM (doses to about 57.5 µM), for inactives: at the highest dose activity, negative = inhibition, usual class: inhibitors; hit rate 4% among 1,500; AID 2794, 2010; also: potency is read from the fitted curve at half-maximal effect; nearly all actives have a fitted effect of over 60% in size
# Target sequence (P00883 whole entry, looked up): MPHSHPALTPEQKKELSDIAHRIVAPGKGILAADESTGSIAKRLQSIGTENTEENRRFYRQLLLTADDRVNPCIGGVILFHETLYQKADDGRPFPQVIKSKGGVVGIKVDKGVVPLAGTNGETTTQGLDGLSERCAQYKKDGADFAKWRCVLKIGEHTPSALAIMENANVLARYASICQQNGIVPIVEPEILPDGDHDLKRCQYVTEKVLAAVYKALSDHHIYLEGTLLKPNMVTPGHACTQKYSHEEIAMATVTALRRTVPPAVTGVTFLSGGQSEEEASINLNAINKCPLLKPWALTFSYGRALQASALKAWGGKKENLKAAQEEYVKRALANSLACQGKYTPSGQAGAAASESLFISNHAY
# GAPDH counter: qHTS Assay for Inhibitors of Fructose-1,6-bisphosphate Aldolase from Giardia Lamblia: Coupling assay counterscreen confirmation | shares compounds with Giardia FBPA inh-1 | GAPDH coupling enzyme counterscreen, biochemical, qHTS | Potency, µM (highest dose often 57.5 µM), inactives show top-dose activity change, negative = inhibition, usual class: inhibitors | hit rate 6% among 1,500 | AID 2795, 2010; also: potency is read from the fitted curve at half-maximal effect; nearly all actives have a fitted effect of over 55% in size
# * hit, by the source's call; i = inactive; ? = inconclusive; nt = no result given; ! = not confirmed by another sample; [ ] = remark or other dose. Unless noted, calls follow the shape of the dose curve; as a rule, active = well fitted curve in the direction sought with a large enough effect; inconclusive = small, poorly fitted or top-dose-only effect, or another doubt; inactive = no such curve, though single readings can be large; an effect the other way counts as inactive or inconclusive. % is scaled to controls: 0 for no effect and ±100 for the full control effect.
SMILES,HCV inh,FMDV antiviral,HCMV antiviral,Vaccinia mCherry,VACV Venus inh,Giardia FBPA inh-1,Giardia growth,Mammalian tox,Giardia FBPA inh-2,Rabbit aldolase,GAPDH counter
O=C(Nc1cc2c3c(c1)CC(=O)N3CCC2)C1CC1,3%,-15%,5,i,-13%,nt,nt,nt,nt,nt,nt
CCc1nnc(N/N=C/c2cccs2)n1N,-28%,-15%,36,22µM*,?,5µM*,?,?,13µM*,13µM*,13µM*
Cc1ccc(Nc2nc(N)c([N+](=O)[O-])c(NCc3ccccc3)n2)cc1,-41%,-28%,?,-10%,-19%,-6%,nt,nt,nt,nt,nt
COc1ccc(CCNC(=O)CNCC2CCCO2)cc1OC (centres undefined),7%,nt,60,i,0%,16µM*,-25%,14%,3%,5%,8%
CCCCN(C(=O)CSc1ncnc2sccc12)c1c(N)n(Cc2ccccc2)c(=O)[nH]c1=O,-12%,-20%,-10,nt,nt,nt,nt,nt,nt,nt,nt
O=C(Nc1nc(-c2ccccn2)cs1)c1ccc2c(c1)OCCO2,?,-15%,-27,11µM*,?,18µM*,-24%[10.4 µM],?,11%,-3%,-11%
Nc1nc(=S)n(-c2ccccc2)[nH]1,10%,6%,-18,-8%,2%,7.1µM*,19%,-1%,2%,5%,9%
Cn1c(=O)c2c(nc(N3CCCC3)n2C)n(C)c1=O,5%,29%,30,nt,nt,-6%,nt,nt,nt,nt,nt
CS(=O)(=O)Nc1cccc(NC(=O)c2cccc3c(-c4cccc(C(N)=O)c4)coc23)c1,nt,-21%,52,-4%,3%,nt,nt,nt,nt,nt,nt
O=C(NCC1CCN(c2ccc(S(=O)(=O)N3CCOCC3)cc2)CC1)Nc1ccccc1,-17%,-30%,?,-25%,-29%,5%,nt,nt,nt,nt,nt
N#CCC(=O)Nn1c(=S)[nH]c2ccccc2c1=O,13%,1%,?,12%,5%,3.5µM*,-1%[38.3 µM],5%,-14%,6%,1%
CCN1CCN(CC(=O)Nc2ccc(OC(F)(F)F)cc2)CC1,?,-6%,-20,i,-15%,18µM*,83%,4%,3%,7%,-11%
CC(C)c1ccc(S(=O)(=O)N2CCN(CC(=O)c3ccc(O)c(O)c3)CC2)cc1,nt,nt,-36,nt,nt,13µM*,20%,?,?,-28%,-2%
COc1ccc([N+](=O)[O-])cc1NC(=O)CSc1nc(C)c(C)c(C)n1,15%,-20%,51,-11%,0%,1%,nt,nt,nt,nt,nt
Cc1nnc(N/N=C/c2cccc(OCc3ccc(Cl)c(Cl)c3)c2)n1N,-17%,12%,-14,?,?,18µM*,?,1%,?,-19%,?
O=C(CNC(=O)c1cccnc1)N=Nc1c(O)[nH]c2c(Br)cc(Br)cc12,?,-18%,-3,nt,nt,28µM*,-1%[10.4 µM],-6%,7%,17%,12%
Cc1ccc(C2CC(=O)N3CN(c4ccc(Br)cc4)CSC3=C2C#N)o1 (centres undefined),11%,2%,67,nt,nt,?,nt,nt,nt,nt,nt
Cc1noc(C)c1-c1ccc2ncnc(N3CCC(C(=O)O)CC3)c2c1,nt,-7%,nt,nt,nt,4%,nt,nt,nt,nt,nt
CCOc1ccc(S(=O)(=O)Nc2ccc3oc(C)c(C(=O)OC(C)C)c3c2)cc1,nt,64%,30,-23%,-19%,nt,nt,nt,nt,nt,nt
Cc1cc(C)n2c(Nc3ccccc3)c(-c3ccccc3)nc2n1,nt,0%,5,-6%,-5%,nt,nt,nt,nt,nt,nt
COc1ccc(NC(=O)CSc2cn(CCNC(=O)c3ccc(OC)cc3)c3ccccc23)cc1,nt,-24%,-6,-25%,-17%,nt,nt,nt,nt,nt,nt
CC(C)(C)CN1CCC(Oc2cccc(C(=O)N3CCC[C@H]3CO)c2)CC1,21%,-20%,-31,nt,nt,2%,nt,nt,nt,nt,nt
COc1ccc(-n2ncc3c(N4CCN(c5cc(C)ccc5C)CC4)ncnc32)cc1,11%,?,73,-2%,-24%,1%,nt,nt,nt,nt,nt
O=C(C1=C(O)C(=O)N(c2nccs2)C1c1ccccc1)c1cc2ccccc2o1 (centres undefined),-3%,-18%,175,-15%,34%,16µM*,-30%,10%,1%,10%,15%
COc1ccc(S(=O)(=O)N2CCOCC2)cc1C(=O)N(C)CCOc1ccc(Cl)cc1,?,-28%,-35,nt,nt,nt,nt,nt,nt,nt,nt
SMILES,HCV inh,FMDV antiviral,HCMV antiviral,Vaccinia mCherry,VACV Venus inh,Giardia FBPA inh-1,Giardia growth,Mammalian tox,Giardia FBPA inh-2,Rabbit aldolase,GAPDH counter
Cc1nnc(SCC2=C(C(=O)O)N3C(=O)C(NC(=O)c4cccc(F)c4F)C3SC2)s1 (centres undefined),4%,-11%,27,nt,nt,14µM*,5%[10.4 µM],-6%,1%,-6%,6%
O=C(Nc1nnc(Cc2ccccc2)s1)C1CCN(C(=O)c2cccs2)CC1,nt,nt,nt,-14%,-21%,nt,nt,nt,nt,nt,nt
CCN1C(C(=O)c2ccccc2)=C(OC(=O)C(C)C)c2ccccc2S1(=O)=O,nt,-20%,-33,-13%,-18%,nt,nt,nt,nt,nt,nt
COc1cc(Br)c(CN2CCCN(C)CC2)cc1OC,0%,8%,42,nt,nt,13µM*,15%,10%,0%,7%,11%
Nc1c(C(=O)Nc2ccccc2Cl)c2ccccn2c1C(=O)c1ccc(Cl)cc1,nt,-25%,12,-6%,2%,nt,nt,nt,nt,nt,nt
Cc1ccc(N=Nc2c(O)ccc3n[nH]nc23)cc1,?,-7%,-32,-28%,-21%,16µM*,?,-1%,?,-21%,-2%
CC(=O)NNC(=O)c1sc(=S)n2c1[nH]c(=O)c1sccc12,12%,2%,7,-1%,0%,18µM*,-20%,3%,13%,?,-24%
COc1cc(/C=C2\SC(c3ccc(C)cc3)=NC2=O)cc(OC)c1O,-2%,17%,-75*,-17%,-2%,14µM*,?,-7%,14µM*,?,?
CCN(CC)CCC(=O)N1c2ccccc2Sc2ccc(Cl)cc21,?,-20%,?,-11%,-21%,nt,nt,nt,nt,nt,nt
O=C(CNCc1ccco1)Nc1ccc(N2CCCCCC2)cc1,-4%,24%,2,-21%,-8%,18µM*,?,-8%,-11%,-15%,-12%
O=C(CNS(=O)(=O)c1ccccc1)Nc1cccc([N+](=O)[O-])c1,-5%,4%,9,nt,nt,0%,nt,nt,nt,nt,nt
